Results taken from PubChem BioAssay.
The source made the active and inactive calls.

Assays:
[1] = molecular target: Albumin (Bos taurus) (UniProt P02769); experiment: bovine serum albumin binders on microarray, profiling panel, artefact control for SMM control protein annotation, biochemical, small-molecule microarray, Alexa647 label, 635/667 nm fluorescence (AID 1118); conditions: BSA-A647 binding, fluorescence 635 nm, higher = more signal;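 also: score merges 667 nm emission intensity and signal-to-noise per printed compound spot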
Chain of Albumin (Bos taurus) (P02769 whole entry, looked up): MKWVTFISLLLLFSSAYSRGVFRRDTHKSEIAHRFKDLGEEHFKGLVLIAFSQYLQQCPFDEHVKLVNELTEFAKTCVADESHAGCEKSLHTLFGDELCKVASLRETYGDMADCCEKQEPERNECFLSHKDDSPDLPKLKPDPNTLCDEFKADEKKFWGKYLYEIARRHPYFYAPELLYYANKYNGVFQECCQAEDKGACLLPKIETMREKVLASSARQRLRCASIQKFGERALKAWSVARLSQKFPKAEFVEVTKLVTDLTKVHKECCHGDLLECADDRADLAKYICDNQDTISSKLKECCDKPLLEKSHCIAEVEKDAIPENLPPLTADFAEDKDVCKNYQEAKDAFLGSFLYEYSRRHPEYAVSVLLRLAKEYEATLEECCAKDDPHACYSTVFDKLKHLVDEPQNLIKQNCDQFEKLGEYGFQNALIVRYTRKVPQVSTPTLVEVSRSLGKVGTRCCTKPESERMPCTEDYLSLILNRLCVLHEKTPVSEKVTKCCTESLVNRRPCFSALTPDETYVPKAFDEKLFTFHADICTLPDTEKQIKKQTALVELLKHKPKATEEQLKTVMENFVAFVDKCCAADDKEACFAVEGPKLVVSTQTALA

[2] = small-molecule microarray binders of probe aXIP, primary screen, biochemical, NeuroSMM set, 635/667 nm fluorescence (AID 1119); conditions: higher = more signal, called active from +8 up or from −8 down;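 also: probe is the protein aXip251-270 applied at 1 µg/mL to compound-printed slides; binding of probe to printed compounds measured as 667 nm fluorescence plus signal to noise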
[3] = small-molecule binders of probe aNOTCH3, primary screen, biochemical, small-molecule microarray, 635/667 nm fluorescence (AID 1120); conditions: higher = more signal;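 also: probe is a biotin-tagged antibody raised against NOTCH3 rather than NOTCH3 protein; score merges spot fluorescence near 667 nm with spot signal to noise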
[4] = small-molecule binders of probe aNOTCH2, primary screen, biochemical, small-molecule microarray, 635/667 nm fluorescence (AID 1121); conditions: higher = more signal;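 also: score merges feature fluorescence read at 667 nm with its signal to noise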
[5] = molecular target: Carbonic anhydrase 2 (Homo sapiens) (UniProt P00918); experiment: CAII small-molecule binders, profiling panel, biochemical, small-molecule microarray, Alexa647-labelled CAII (AID 1122); conditions: CAII-A647 binding fluorescence, higher = more signal
[6] = COS7 lysate on small-molecule microarray, probe aHis, 635 nm (AID 1123); conditions: COS7 cell lysate, fluorescence, higher = more signal;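 also: z-score combines 667nm fluorescence intensity with signal-to-noise per printed compound spot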
[7] = compound binding in COS7 lysate, probe aLAP1, primary screen, cell lysate, small-molecule microarray (AID 1124); conditions: probe aLAP1, fluorescence, higher = more signal;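 also: lysate comes from COS7 cells expressing LAP1 and is applied at 0.3 µg/mL; score merges spot fluorescence near 667 nm with signal-to-noise over triplicate slides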
[8] = tested on: Sam68 (KHDRBS1); experiment: Sam68 small-molecule binders, primary screen, biochemical, small-molecule microarray, 635 nm fluorescence (AID 1125); conditions: small-molecule microarray binding, higher = more signal;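 also: score merges 667 nm channel intensity with signal to noise over triplicate slides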
[9] = tested on: Chordin-like protein 2 (CHRDL2); experiment: CHRDL2 small-molecule binders, primary screen, biochemical, small-molecule microarray, 635 nm fluorescence (AID 1126); conditions: small-molecule microarray binding, fluorescence 635 nm; higher = more signal;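 also: printed compound slides probed with Chrdl2 protein at 4 µg/mL for 1 h at 4 C; score merges 667 nm emission intensity with signal to noise over three replicate slides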
[10] = molecular target: Concanavalin-A (Canavalia ensiformis) (UniProt P02866); experiment: ConA small-molecule binders, primary screen, artefact control for SMM control protein annotation, biochemical, small-molecule microarray, Alexa647 label, 635 nm (AID 1127); conditions: ConA-A647 binding fluorescence, higher = more signal;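 also: z combines 667 nm emission intensity with signal-to-noise across three replicate slides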
Chain of Concanavalin-A (Canavalia ensiformis) (P02866 whole entry, looked up): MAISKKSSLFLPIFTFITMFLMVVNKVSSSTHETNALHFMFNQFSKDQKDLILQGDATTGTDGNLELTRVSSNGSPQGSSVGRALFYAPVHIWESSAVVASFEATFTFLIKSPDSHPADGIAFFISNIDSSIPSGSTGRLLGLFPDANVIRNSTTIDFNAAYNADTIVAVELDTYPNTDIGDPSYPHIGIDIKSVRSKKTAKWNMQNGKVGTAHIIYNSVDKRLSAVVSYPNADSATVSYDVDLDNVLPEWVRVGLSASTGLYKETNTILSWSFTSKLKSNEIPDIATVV

Structure (SMILES)	composite z-score [1]	composite Z-score [2]	composite z-score [3]	composite z-score [4]	composite z-score [5]	composite z-score [6]	composite z-score [7]	composite z-score [8]	composite z-score [9]	composite z-score [10]
CCOC(=O)C[C@H]1[C@H](OC(=O)c2ccccc2-c2ccccc2)[C@@H](NC(=O)c2ccc3ccccc3n2)c2cc(OCCCO)ccc2N1C(=O)c1ccccc1	-0.321	0.311 (inactive)	0.038	-0.14	0.286	0.824	-0.0982	1.33	0.374	0.37
C=C[C@@H](OC)[C@H](OC(=O)Nc1ccc(OC)cc1)c1ccc(OC)c(O)c1	-0.787	0.43 (inactive)	-0.246	-0.203	0.415	1.36	0.0218	-0.853	-0.96	-0.613
CCCC=C(CCC)[C@@H](NC(=O)CCc1ccccc1)c1ccc(C(F)(F)F)cc1	0.964	-0.1 (inactive)	0.265	-0.0095	0.58	2.82	0.0364	1.27	-0.153	1.1
CCOC(=O)C1=CCC(c2ccccc2)N(S(=O)(=O)c2ccc([N+](=O)[O-])cc2)C1 (stereo not given)	0.193	-0.275 (inactive)	-0.0077	-0.108	0.0862	1.07	0.173	0.439	0.0332	-0.104
COC(=O)C1=CC(CCCO)=CC(c2ccc(CN3CCCC3)cc2)N(Cc2cc3c(cc2Br)OCO3)C=C1C(=O)OC (stereo not given)	1.04	0.339 (inactive)	0.477	0.135	0.705	1.76	0.672	1.3	-0.384	0.701
CC(C)C(=C=CC[C@@H](O)c1cccc(OCCO)c1)C[C@@H](O)c1ccccn1	0.0608	-0.259 (inactive)	-0.0362	-0.123	0.26	-0.293	0.726	-0.228	-0.377	-0.155
COCCCNC(=O)[C@@]1(c2ccc([N+](=O)[O-])cc2)CC(=O)N(C(C)C)[C@@H]1c1ccc(CO)cc1	0.224	-0.786 (inactive)	-0.424	-0.0282	0.729	0.198	1.25	0.353	0.454	-1.5
CC(=O)NCCCC[C@@H]1NC(=O)[C@H]2C[C@@H](C(=O)NCCCCCNC(=O)CS)[C@@H](c3cccc(OCCO)c3)N2C1=O	0.419	1.98 (inactive)	-0.27	-0.173	0.364	2.34	-0.178	0.742	0.715	0.493
COCCOC(=O)N1C(=O)[C@@]2(c3ccccc31)[C@H](c1ccccc1OCCO)N1[C@H](c3ccccc3)[C@H](c3ccccc3)OC(=O)[C@H]1[C@@H]2C(=O)N1CCCCCCC1	-0.0233	7.47 (inactive)	2.15	1.16	0.935	4.27	1.96	1.29	1.47	0.883
[N-]=[N+]=NCc1ccccc1C[C@]1(C(=O)N2CCOCC2)COC(c2ccc(OCCCO)cc2)=N1	0.754	-0.592 (inactive)	0.139	0.126	0.71	0.969	0.262	1.22	-0.202	0.468
COc1cc(NN2C(C(O)c3ccccc3)C=CC3C(=O)N(C)C(=O)C32)cc(OC)c1OC (stereo not given)	0.566	1.13 (inactive)	0.12	-0.0817	0.781	1.73	0.481	1.3	-0.179	0.659
O=C1[C@@H]2[C@@H](CC(COc3ccccc3)=C3[C@@H](CCc4ccccc4)OB(O)C[C@@H]32)C(=O)N1Cc1ccccc1	-0.0421	0.196 (inactive)	0.0242	-0.13	0.413	0.782	0.111	-0.258	0.139	0.0019
CC(=O)NCCCC[C@@H]1NC(=O)[C@@H]2C[C@H](C(=O)NCCCCCCN)[C@H](c3cccc(OCCO)c3)N2C1=O	0.851	0.801 (inactive)	-0.0682	-0.149	0.779	1.72	1.89	1.12	-0.878	1.12
COCC1C2CC[C@H]3C(OCc4ccc(OC)cc4)OC[C@]4(C)[C@H]3C2=C(CN4C(=O)OC(C)(C)C)[C@H](C)C1COC (stereo not given in full)	1	0.709 (inactive)	0.249	-0.182	0.796	2.82	0.534	1.3	-0.355	1.15
NC(=O)[C@@H]1[C@H]2C(=O)O[C@H](c3ccccc3)[C@H](c3ccccc3)N2[C@H](c2ccc(OCCO)cc2)[C@@]12C(=O)Nc1ccc(C#CCCO)cc12	0.629	0.238 (inactive)	-0.12	-0.0681	0.407	0.661	0.959	0.837	-0.178	0.557
CCCCC(=C=CC[C@H](O)c1ccc(OCCO)cc1)C[C@H](O)c1cc(Cl)cc(Cl)c1O	0.377	0.671 (inactive)	-0.0178	-0.133	0.456	0.271	0.163	0.805	0.44	0.72

Structure (SMILES)	composite z-score [1]	composite Z-score [2]	composite z-score [3]	composite z-score [4]	composite z-score [5]	composite z-score [6]	composite z-score [7]	composite z-score [8]	composite z-score [9]	composite z-score [10]
[N-]=[N+]=NCc1ccccc1[C@@H]1OC(c2ccc(OCCCO)cc2)=N[C@]1(Cc1ccccc1N=[N+]=[N-])C(=O)NCCN1CCOCC1	0.741	0.215 (inactive)	0.202	-0.0219	0.828	2.14	1.01	1.31	0.32	0.863
COCCOC(=O)N1C(=O)[C@@]2(c3cc(C#CCC(C(=O)OC)C(=O)OC)ccc31)[C@H](c1ccc(OCCO)cc1)N1[C@H](c3ccccc3)[C@H](c3ccccc3)OC(=O)[C@H]1[C@@H]2C(=O)Nc1nc2ccccc2s1	-0.86	0.575 (inactive)	-0.0077	0.15	0.405	0.221	-0.157	1.31	0.219	1.11
[N-]=[N+]=Nc1ccccc1[C@@H]1OC(c2ccc(OCCCO)cc2)=N[C@]1(Cc1ccccc1)C(=O)NCc1ccccc1	0.955	-0.128 (inactive)	0.367	0.156	0.379	2.74	1.13	1.3	-0.553	1.18
O=C1C[C@@](C(=O)NCC(F)(F)F)(c2ccc([N+](=O)[O-])cc2)[C@@H](c2ccc(CO)cc2)N1CC12CC3CC(CC(C3)C1)C2	-0.191	1.68 (inactive)	0.6	0.0345	0.502	2.17	-0.0251	1.29	0.297	1.13
CN1C(=O)[C@@]2(Cc3ccccc3)N=C(c3ccc(OCCCO)cc3)O[C@H]2c2ccccc21	0.495	2.86 (inactive)	0.0894	-0.0226	0.603	2.68	-0.233	1.19	0.882	1.11
C=CCC(OC(C)=O)[C@@H]1[C@@H](N(Cc2ccc(-c3ccccc3)cc2)C(=O)Cc2ccc(F)cc2)c2cc(OCCCO)ccc2N1C(=O)Cc1ccc2ccccc2c1 (stereo not given in full)	0.232	-0.34 (inactive)	-0.0931	-0.046	0.244	1.29	0.201	-0.869	-0.353	-0.474
CC1(C)C(=O)C(c2ccccc2)=C2CN3C(=O)N(CCc4ccccc4)C(=O)C3(Cc3ccc(C(F)(F)F)cc3)C=C21 (stereo not given)	0.925	-0.301 (inactive)	0.561	0.306	0.581	2.1	0.014	0.764	-1.06	0.702
O=C1NC(=O)C2C1C=CC(C(O)c1ccccn1)N2Nc1ccc(Cl)cc1Cl (stereo not given)	1.02	0.222 (inactive)	0.0773	0.0554	0.815	3.23	0.048	0.25	-0.44	0.786
CCN(CC)c1ccc(N2CC=CC34O[C@@H]5C=CCCOC(=O)C5[C@H]3C(=O)N(CCO)[C@@H]4C2=O)cc1 (stereo not given in full)	0.0715	-0.296 (inactive)	-0.341	-0.158	0.898	-0.724	0.624	-0.661	-0.414	-2.06
NCCCCCNC(=O)[C@H]1C[C@H]2C(=O)N[C@@H](Cc3ccccc3)C(=O)N2[C@H]1c1ccc(O)cc1	0.819	0.491 (inactive)	0.248	0.197	0.487	1.23	1.23	1.28	0.518	1.08
COC(=O)[C@@]1(Cc2ccccc2CN=[N+]=[N-])N=C(c2ccc(OCCCO)cc2)O[C@H]1c1ccccc1	0.0186	0.951 (inactive)	0.177	0.0919	0.645	2.52	0.717	0.711	0.4	0.686
CC1(C)C(=O)C(c2ccccc2)=C2CN3C(=O)N(CCc4ccccc4)C(=O)C3(Cc3ccc(F)cc3)C=C21 (stereo not given)	0.471	0.0294 (inactive)	0.781	0.246	0.0225	1.39	0.155	0.222	-1.21	0.477
[N-]=[N+]=NCc1ccccc1C[C@@]1(C(=O)N2CCCCC2)N=C(c2ccc(OCCCO)cc2)O[C@@H]1c1ccccc1CN=[N+]=[N-]	0.36	0.569 (inactive)	0.0435	0.0515	0.711	1.81	1.06	1.08	-1.07	1.09
NC(=O)[C@H]1[C@@H]2C(=O)O[C@@H](c3ccccc3)[C@@H](c3ccccc3)N2[C@@H](c2ccc(O)cc2)[C@]12C(=O)Nc1ccc(C#CC3=CCCCC3)cc12	0.396	0.224 (inactive)	-0.0273	-0.156	0.293	2.13	0.249	0.662	-0.758	0.565
COC(=O)C1=CC(CCCO)=CC(C)N(Cc2cccc(OC(F)(F)F)c2)C=C1C(=O)OC (stereo not given)	1.03	-0.288 (inactive)	0.147	-0.0743	0.8	2.63	0.348	1.27	-0.595	0.355
CC(C)CNC(=O)[C@@]1(C)c2ccccc2C(=O)N(Cc2cc(C(F)(F)F)cc(C(F)(F)F)c2)[C@H]1c1ccc(CO)cc1	0.184	0.635 (inactive)	-0.242	-0.111	0.72	0.79	-0.205	0.108	-0.307	0.0758
